# L3MBTL1 block: inhibitors of human L3MBTL1; Q9Y468; AlphaScreen L3MBTL1–H3K9me1 peptide binding; Potency, µM (series often up to 57.1 µM), for the others: top-dose activity, negative = inhibition, actives largely listed as inhibitors; actives 0.66% (n = 230,000); AID 485360; note: % is set by controls: 0 for no effect and ±100 for the full control effect; nearly all actives have a fitted effect of over 60% in size
#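 L3MBTL1 50 nM + b-AHA-H3(1-15)K9me1 75 nM, 30 min RT; compound added, 30 min RT; streptavidin donor/Ni-chelate acceptor beads 10 ug/mL each final, 30 min RT dark; AlphaScreen read.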
# BAZ2B inh: BAZ2B (human) inhibition. Q9UIF8. AlphaScreen BAZ2B-H3K14Ac peptide displacement. Potency, µM (series often up to 114 µM), for inactives: at the highest dose activity change, negative = inhibition, hits mostly inhibitors. actives 4.4% (n = 360,000). AID 504333; note: % is set by controls: 0 for no effect and ±100 for the full control effect; nearly all actives have a fitted effect of over 60% in size
#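 In this displacement format the biotinylated H3(5-23) peptide acetylated at Lys14 serves as ligand at 50 nM, with BAZ2B at 50 nM in PBS pH 7.4 containing 0.01% Tween-20. Donor and acceptor beads are 10 ug/mL final.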
# HP1b binding inh: HP1-beta chromodomain-methylated histone interaction inhibition | AlphaScreen HP1-beta / biotin-H3K9me3 peptide binding | Potency, µM (titrated, usually from 114 µM), inactives show top-dose activity change, negative = inhibition, hits mostly inhibitors | actives 0.56% (n = 390,000) | AID 540317; note: nearly all actives have a fitted effect of over 70% in size
# Target sequence (P83916 whole entry, looked up): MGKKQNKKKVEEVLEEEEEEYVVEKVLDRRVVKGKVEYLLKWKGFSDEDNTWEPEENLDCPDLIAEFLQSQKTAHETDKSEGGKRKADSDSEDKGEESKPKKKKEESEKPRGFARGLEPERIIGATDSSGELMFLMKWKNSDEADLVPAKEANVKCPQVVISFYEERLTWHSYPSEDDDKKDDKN
#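 Compound inhibition of the preformed complex between 50 nM HP1-beta and 50 nM biotinylated H3K9me3 peptide was read by AlphaScreen. Buffer was PBS pH 7.4 with 0.01% Tween-20. Incubations ran 30 min at room temperature, with 10 ug/mL donor/acceptor beads.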
# JMJD2A Tudor inh: blocks the human JMJD2A Tudor domain; O75164; AlphaScreen JMJD2A-Tudor / H3K4me3 peptide binding; Potency, µM (top dose mostly 114 µM), for inactives: at the top dose activity change, negative = inhibition, hits mostly inhibitors; actives 4.4% (n = 390,000); note: % is set by controls: 0 for no effect and ±100 for the full control effect; nearly all actives have a fitted effect of over 50% in size
# VDR inh: blocks the human vitamin D receptor; AID 504847; Potency, µM, for the others: max response, negative = inhibition, usual class: inhibitors; VDR-SRC2-3 peptide fluorescence polarization, 2 h; P11473; actives 0.93% (n = 400,000); note: % is set by controls: 0 for no effect and ±100 for the full control effect
# Target sequence (P11473 whole entry, looked up): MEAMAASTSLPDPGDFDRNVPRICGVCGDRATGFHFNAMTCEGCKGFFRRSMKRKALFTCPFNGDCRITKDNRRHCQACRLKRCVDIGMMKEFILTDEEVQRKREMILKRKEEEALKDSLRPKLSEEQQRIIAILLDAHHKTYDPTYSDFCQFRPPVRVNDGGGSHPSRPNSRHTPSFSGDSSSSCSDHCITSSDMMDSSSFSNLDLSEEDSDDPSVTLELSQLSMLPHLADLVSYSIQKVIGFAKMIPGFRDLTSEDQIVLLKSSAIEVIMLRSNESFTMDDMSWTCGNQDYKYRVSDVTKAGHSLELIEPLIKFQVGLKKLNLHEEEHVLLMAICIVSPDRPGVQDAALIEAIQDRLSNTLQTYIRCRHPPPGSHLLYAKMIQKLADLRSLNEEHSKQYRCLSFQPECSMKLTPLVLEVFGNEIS
#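 Compounds are added to VDR with labelled SRC2-3 coactivator peptide and held 2 h at room temperature. Inhibition of the VDR–peptide interaction is then read as a change in fluorescence polarization.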
# PLK1 PBD block: PLK1 (human) polo-box domain binding inhibition. P53350. Plk1 PBD binding of FITC phosphopeptide, fluorescence polarization. Potency, µM, for the others: max response, negative = inhibition, actives largely listed as inhibitors. actives 2.8% (n = 360,000). AID 720504; note: series mostly up to about 57 µM; % is set by controls: 0 for no effect and ±100 for the full control effect; nearly all actives have a fitted effect of over 65% in size
# * hit, by the source's call; ? = inconclusive; . = not tested or not shown; [ ] = dose if it differs, or a comment. The list is not random: actives were taken first. Their share in the collection is about 6.9%. Calls come from the whole dose curve; as a rule, active = well fitted curve in the direction sought with a large enough effect; inconclusive = small, poorly fitted or top-dose-only effect, or another doubt; inactive = no such curve, though single readings can be large; an effect the other way counts as inactive or inconclusive. Potency is the fitted concentration of half-maximal effect.
SMILES,L3MBTL1 block,BAZ2B inh,HP1b binding inh,JMJD2A Tudor inh,VDR inh,PLK1 PBD block
CCC(C)NC(=O)CSc1nnc(-c2cc(-c3cccs3)nc3ccccc23)o1 (stereo not drawn),.,13%,31%,-2%,-4%,-7%
O=C1CC(c2ccc(O)cc2)Oc2cc(O)ccc21 (stereo not drawn),.,.,23%,-16%,-3%,-12%
O=C(CN1C=NS(=O)(=O)c2ccc(C(F)(F)F)cc21)Nc1cccc(C(F)(F)F)c1,.,6%,60%,-7%,17%,.
S=c1[nH]c2ccccc2n1CCc1ccncc1,.,.,45%,?,2%,5%
COc1cccc(-n2c(=O)n(Cc3ccccc3)c(=O)c3[nH]cnc32)c1C,.,4%,47%,4%,13%,-6%
CC(=O)Nc1ccc(/C(C)=N/Nc2nc(N3CCOCC3)nc(N3CCOCC3)n2)cc1,.,.,-8%,?,?,30µM*
CCOc1ccc(-c2nc(Cn3c(=O)cc(-c4ccccc4)c4c(C)nn(C)c43)c(C)o2)cc1OC,.,-24%,7%,-16%,7%,.
O=C(/C(=C/O)N=Nc1ccccc1Cl)c1ccccc1,?,13µM*,32µM*,-26%[11.4 µM],5%,-5%
S=c1[nH]nc(Cn2nnc3ccccc32)n1-c1ccc(Cl)cc1,6%,-7%,49%,-6%,1%,4%
BrC(=C\c1ccccc1)/C=N/Nc1ccc2nncn2n1,.,45µM*,-28%,?,-19%,?
O=c1c(OC2OC(CO)C(O)C(O)C2OC2OC(CO)C(O)C(O)C2OC2OC(CO)C(O)C(O)C2O)c(-c2ccc(O)c(O)c2)oc2cc(O)cc(O)c12 (stereo not drawn),.,?,-9%,32µM*,-9%,-14%
Cc1c(CC(=O)N2CCC(C(=O)O)CC2)c(=O)oc2cc3c(cc12)CCC1(CCCCC1)O3,.,-5%,8%,-21%,2%,-9%
O=C1NN(c2ccc(Cl)c(Cl)c2)C(=O)/C1=C/c1ccc(-c2ccccc2C(=O)O)o1,.,40µM*,?,?,45µM*,19µM*
O=S(=O)(/N=C(/NC(=S)Nc1ccccc1)c1ccccc1)c1ccc(Cl)cc1,.,-23%,?,-31%,?,12µM*
COc1cccc(NC(=O)Cn2c(=O)n(-c3ccc(CC(=O)NCC4CCCO4)cc3)c(=O)c3ccccc32)c1 (stereo not drawn),.,3%,26%,-6%,-6%,.
Cc1cccc(C)c1OCCCCN1CCCCC1,-7%,?,?,28µM*,-4%,11%
CC(C)Oc1ccc(CNC(=O)C2COc3ccccc3C2)cc1 (stereo not drawn),.,3%,22%[57 µM],-19%,6%,.
CCc1ccc(-n2c(SCc3ccccc3Cl)nc3[nH]ncc3c2=O)cc1,.,-33%,37%,-35%,-3%,.
COc1cc(/C=N/Nc2nc3ccccc3s2)cc([N+](=O)[O-])c1O,-11%,35µM*,?,40µM*,-11%,-29%
Cc1ccc(SC(C)C(=O)Nc2ncn[nH]2)cc1 (stereo not drawn),-19%,56µM*,41%,-22%,3%,5%
CC(=O)Nc1ccc(S(=O)(=O)NCC(=O)N2CCN(S(=O)(=O)c3cccs3)CC2)cc1,-7%,5%,45%,-5%,-8%,15µM*
O=c1cc(-c2ccc(O)cc2)oc2cc(OC3OC(CO)C(O)C(O)[C@H]3O[C@@H]3OC[C@@](O)(CO)C3O)cc(O)c12 (stereo partly drawn),.,.,.,.,-2%,.
O=C(CN1C(=O)NC2(CCCCCC2)C1=O)NCc1ccccc1,-4%,.,25%,2%,10%,3%
Cc1noc(C)c1-c1ccc(C(=O)NCc2cccc(Cl)c2)c2occc12,.,.,.,.,.,-3%
C=C(C)C(=O)Nc1cccc(C2=NOC3(C2)C[C@@H](C(N)=O)N(C(=O)C2(C)CC2)C3)c1 (stereo partly drawn),.,1.6µM*,2.5µM*,2.2µM*,7%,?
SMILES,L3MBTL1 block,BAZ2B inh,HP1b binding inh,JMJD2A Tudor inh,VDR inh,PLK1 PBD block
C=CCn1c(O)c(C2=c3ccccc3=NC2=O)sc1=Nc1ccc(O)cc1,.,22µM*,?,22µM*,-4%,3%
COc1ccc(C(=O)Nc2nc(-c3ccccn3)cs2)cc1S(=O)(=O)N1CCOCC1,?,.,-12%,25µM*,?,24µM*
O=C(O)c1cccc(N/N=C/C2=C(Cl)c3cc(Cl)ccc3SC2)c1,.,50µM*,-5%,56µM*,-12%,21µM*
Cc1cc2c3c(c1)C1(SCC(=O)N1c1ccc(F)cc1)C(=O)N3C(C)(C)CC2C (stereo not drawn),.,-34%,5%,?,-24%,-8%
CC[C@]12c3[nH]c4cc(-c5ccco5)ccc4c3CCN1C(=O)[C@@H](CC(=O)NC/C=C(\C)CCC=C(C)C)C[C@@H]2C(=O)N1CCN(C(=O)c2ccco2)CC1,?,.,-7%,?,-26%,24µM*
CCCNC(=O)c1nc(C)n(-c2cc(Cl)ccc2Cl)n1,-19%,-2%,-14%,-12%,0%,21µM*
c1ccc(-c2ccccc2OCCCCn2ccnc2)cc1,-7%,50µM*,40µM*,20µM*,-11%,-6%
COc1ccc(CNC(=O)CN2C(=O)CCSc3ccc(S(=O)(=O)N4CCCC4)cc32)cc1,.,-12%,41%,4%,13%,-2%
COc1ccc(N2CCN(c3ncnc4scc(-c5ccc(F)cc5)c34)CC2)cc1,.,7.9µM*,?,22µM*,12%,-3%
CN1CCN(NC(=O)c2ccc(Br)s2)CC1,.,-16%,9%,-10%[11.4 µM],?,30µM*
NC(=O)CSc1oc(-c2cccs2)nc1S(=O)(=O)c1ccc(Br)cc1,.,-35%,64%,-5%,16%,.
CCOc1cc(CN2CCc3c([nH]c4ccccc34)C2)ccc1OC,-12%,50µM*,?,3.2µM*,-6%,7%
C=CC[n+]1ccc(/C=C2\C=Cc3cc(C)ccc3N2CC)c2ccccc21,.,14µM*,?,20µM*,-21%,-18%
COCCN(Cc1ccccc1)C(=O)c1cccc(S(=O)(=O)N2CCN(Cc3ccccc3)CC2)c1,.,.,.,.,.,4%
C/C(=N\Nc1ccccc1C)c1cccnc1,.,?,11%,50µM*,?,-10%
